Measured values taken from PubChem BioAssay AID652040 (Broad Institute, 2013).
Measured potencies and affinities stand elsewhere. The source made the active and inactive calls.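 How the source made its calls: active means falling luciferase signal whose fitted half-maximal concentration is at most twice the top tested dose; inconclusive means flat inhibition between 30 and 70% or a poor curve fit; inactive means the rest.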

Assay: off-target signal loss in HeLa-CEM21 co-culture – HeLa F-luc CTL cells, cherry-picked, counter-screen for HIV-1 Env fusion inhibitor project, dose response (AID 652040);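 further: more negative values mean stronger loss of luciferase signal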
Conditions: HeLa-F-luc CTL cells with CEM21, firefly luciferase counterscreen; series mostly up to 35 µM

Row | Compound | outcome
1 | c1ccc2c(c1)ncn2CCCCOc1ccc2c(c1)CCC2 | inactive
2 | CSc1ccc(CN(C)C(=O)c2cccc(S(=O)(=O)N3CCN(Cc4ccccc4)CC3)c2)cc1 | inactive
3 | O=C(CNC(=O)c1cccc(-n2cccc2)c1)Nc1ccccc1Br | inactive
4 | CC(C)CNS(=O)(=O)c1ccc(CCC(=O)N2CCN(Cc3ccc4c(c3)OCO4)CC2)cc1 | inactive
5 | O=C(COC(=O)c1ncc(Cl)c(Cl)c1Cl)NCc1cccs1 | inactive
6 | CCn1ncc(C2=NOC(C(=O)Nc3ccc(C)cc3)C2)c1C (stereo not given) | inactive
7 | Cc1ccc(S(=O)(=O)NCC(=O)OCC(=O)NCc2ccc3c(c2)OCO3)cc1 | inactive
8 | CCn1c(/C=C/N(C)c2ccccc2)[n+](CC)c2ccc(Cl)cc21 | inactive
9 | c1ccc2c(c1)CCN(c1ncnc3c1[nH]c1ccccc13)C2 | inactive
10 | Nc1nc2c(ncn2[C@@H]2O[C@H](C(=O)NCC(c3ccccc3)c3ccccc3)[C@@H](O)[C@H]2O)c(=O)[nH]1 | inactive
11 | C[C@@H]1CN([C@H](C)CO)C(=O)c2cccc(NC(=O)c3ccncc3)c2O[C@@H]1CN(C)Cc1ccc(C(=O)O)cc1 | inactive
12 | CCc1ccc(C(=O)CN2C(=O)NC(C)(c3ccc(C)cc3)C2=O)cc1 (stereo not given) | inactive
13 | O=C(N/N=C/c1ccc(-n2ccnc2)cc1)c1cccs1 | inactive
14 | Fc1ccc(-n2nnnc2-c2cnc(-c3cccs3)nc2C(F)(F)F)cc1 | inactive
15 | O=C(Nc1nc(COc2ccccc2)cs1)C12CC3CC(CC(C3)C1)C2 | inactive
16 | Cn1c(=O)c2c(nc(NCCc3ccccc3)n2Cc2ccccc2)n(C)c1=O | inactive
17 | Cc1ccc(S(=O)(=O)N(C)c2ccc(C(=O)N3CCN(Cc4ccc5c(c4)OCO5)CC3)cc2)cc1 | inactive
18 | O=C(Nc1ccc(Cl)cc1)C1CCCN(C2=NS(=O)(=O)c3ccccc32)C1 (stereo not given) | inactive
19 | Cc1sc2ncnc(N3CCN(S(=O)(=O)c4ccc(Br)cc4)CC3)c2c1C | inactive
20 | CS(=O)(=O)N1CCN(c2ccccc2NC(=O)C(c2ccccc2)c2ccccc2)CC1 | inactive

Row | Compound | outcome
21 | O=C(NCCCc1nc2ccccc2[nH]1)c1ccco1 | inactive
22 | CN1C(=O)C2(c3ccccc31)N(C)CC(c1ccccc1)C21SC(=S)N(Cc2ccco2)C1=O (stereo not given) | inactive
23 | Cc1ccccc1OCCCCn1cnc2ccccc21 | inactive
24 | COc1ccc(C(=O)Nc2nc(-c3ccc(S(=O)(=O)N4CCOCC4)cc3)cs2)cc1 | inactive
25 | COc1ccc(-c2nnc(Nc3nc4c(OC)cccc4s3)o2)cc1 | inactive
26 | CC(C)(C)OC(=O)N1CCc2onc(-c3ccc(Br)cc3)c2C1=O | inactive
27 | CC(C)n1c(NCCc2ccccc2)nc2c1c(=O)n(C)c(=O)n2C | inactive
28 | CCCCn1c(CN(C)Cc2ccccc2)nc2c1c(=O)n(C)c(=O)n2C | inactive
29 | COc1ccccc1Oc1ccc(S(=O)(=O)NCc2ccccn2)cc1 | inactive
30 | COc1ccc(OC)c(NC(=O)COc2ccc3c(c2)CCC3)c1 | inactive
31 | COc1ccc(C(O)c2nc3ccccc3n2C)cc1OC (stereo not given) | inactive
32 | C#CCn1c(=O)c2c(ncn2C)n(C)c1=O | inactive
33 | COc1ccc2c(C)nc(Nc3nc(C)c(C)c(=O)[nH]3)nc2c1 | inactive
34 | COc1ccc(NC(=O)C2(C)CCN2Cc2ccccc2OC(F)F)cc1OC (stereo not given) | inactive
35 | COCCCNC(=O)c1sc2ncnc(N3CCc4ccccc4C3)c2c1C | inactive
36 | COc1ccccc1S(=O)(=O)n1cc(Cc2ccccc2)c(N)n1 | inactive
37 | CCN(CCn1cccn1)C(=O)CC1C(=O)NCCN1CCc1ccccc1 (stereo not given) | inactive
38 | COc1ccc(C(=O)NCCc2ccc(Cl)cc2)cc1S(=O)(=O)N1CCCCC1C (stereo not given) | inactive
39 | CC(C)CN(C(=O)c1ccc(S(=O)(=O)N2CCCCC2)cc1)C1CCS(=O)(=O)C1 (stereo not given) | inactive
40 | CCCCCn1c(C(C)NC(=O)CCC)nc2ccccc21 (stereo not given) | inactive
